From publication PMC12136788
Whole data set: some 5,800 sequences, median “enrichment r” near 0.68, cut for the highest 2% near 11. Not all results are given here.

T1: UNK ZnF1-6 (called full-length) (human, UniProt Q9C0B0 30-357)
T1 sequence: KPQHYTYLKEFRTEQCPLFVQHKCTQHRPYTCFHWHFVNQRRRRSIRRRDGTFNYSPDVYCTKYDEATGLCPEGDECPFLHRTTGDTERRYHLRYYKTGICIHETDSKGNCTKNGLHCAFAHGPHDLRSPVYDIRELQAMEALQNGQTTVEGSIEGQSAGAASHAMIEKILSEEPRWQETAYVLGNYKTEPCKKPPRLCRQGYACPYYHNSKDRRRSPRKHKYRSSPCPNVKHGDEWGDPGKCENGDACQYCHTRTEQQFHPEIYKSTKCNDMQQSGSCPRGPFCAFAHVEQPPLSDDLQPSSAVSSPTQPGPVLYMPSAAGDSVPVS

B1: chr1:46316673:46316776:+|3pUTR|ENSG00000173660|unk|FALSE|unique (ssRNA)
RNA: GGGAGUUCUACAGUCCGACGAUCUGUUUCUUAUUUGUGUAACUGUAAGUUCACAUGAACCUCAUGGGUUUGGCUUAGGCUGGUAGCUUCUAUGUAAUUCGCAAUGAUUCCAUCUAAAUAAAAGUUCUAUGAUCUGCAAACCUGCAACAGAGGAUUGAGCAUCA
B2: chrX:53645320:53645442:-|CDS|ENSG00000086758|unk|FALSE|unique (ssRNA)
RNA: GGGAGUUCUACAGUCCGACGAUCUUAUUGGCUUCCUCUGAUAUGCAAGUGGUGCUGGCAGUCCUCAAUCUCCUAUAUGUAUUUAGCAAAAGAUCAAACUACAUCACUCGUCUGGGAUCUGACAAGAGGACCCCGCUGCUAACUCAACAGAGGAUUGAGCAUCA
B3: chrX:101412715:101412817:+|CDS|ENSG00000126945|unk|total|mutant (ssRNA)
RNA: GGGAGUUCUACAGUCCGACGAUCGGGUAUGGAGGCUAUGAUGACUAUGGUGGCUAUAAUGAUGGAUAUGGCUUUGGGUCUGACCGAUUUGGAAGAGACCUCAAUUACUGUUUUUCAGGAAUGUCUGAUCACCGAUACGGAGAUCAACAGAGGAUUGAGCAUCA
B4: chr7:100033925:100034026:+|CDS|ENSG00000106261|msi1|total|mutant (ssRNA)
RNA: GGGAGUUCUACAGUCCGACGAUCCAGAGCUCGGACCUCACCAAGCAUCAGAGAAUUCACACGGGGGAGAAACCCUAUGAAUGCCGUGAAUGUGGAAAAGCUUUCAACCGAAACUCAUACCUGAUUUUGCAUCGGAGAAUUCACCAACAGAGGAUUGAGCAUCA
B5: chr12:123761472:123761573:+|3pUTR|ENSG00000185344|unk|total|mutant (ssRNA)
RNA: GGGAGUUCUACAGUCCGACGAUCAAUAAGGCAGUUUGAACGAACAGUCUUCCCACAGUCAGGCCAUUUUUGCUGAUUUGGUUCCGAAUUUUCAGAAAUACUCCGUACACUCCACCUGUUCUUUGAUGGGAAUAUCUAAGAAGGCAACAGAGGAUUGAGCAUCA
B6: chr20:2117184:2117286:+|CDS|ENSG00000125834|unk|FALSE|unique (ssRNA)
RNA: GGGAGUUCUACAGUCCGACGAUCGCUCCUGGGGACCUACAUUAAACAGGGGACUGAGAUCGUCCCUGUUGGUGAGGCGCUGCUAGAAAACCCAAAGAUGGAGUUGCACAUCCCCCAAAAACGCAGGACUUCCAUGUCUGAGGGCAACAGAGGAUUGAGCAUCA
B7: chr6:106663037:106663138:+|CDS|ENSG00000130348|msi1|FALSE|unique (ssRNA)
RNA: GGGAGUUCUACAGUCCGACGAUCAGCACAGAAAGUGAGACGCCUCAUUGCUAAUGACUUUGUAAAUGCUUUUAACUCUGGAGUAGAUGUCUUGCUAACUCCCACCACCUUGAGUGAGGCAGUACCAUACUUGGAGUUCAUCAACAACAGAGGAUUGAGCAUCA
B8: ENSG00000070961:be:win_1|CDS|ENSG00000070961|bound_else_gene|NA|bound_elsewhere_windowed (ssRNA)
RNA: GGGAGUUCUACAGUCCGACGAUCAUGGGCGACAUGGCAAACAACUCAGUUGCUUACAGUGGUGUGAAAAACUCUUUGAAGGAAGCUAAUCAUGAUGGAGACUUUGGAAUUACGCUCGCAGAGCUGCGGGCUCUCAUGGAGCUCCAACAGAGGAUUGAGCAUCA
B9: chr3:185917260:185917361:-|3pUTR|ENSG00000136527|msi1|FALSE|unique (ssRNA)
RNA: GGGAGUUCUACAGUCCGACGAUCUGGCAAAAAGCAACAAUAAACAGUUUGAUUUUUACUUUUCUUUCUAACAUAUCAAUGCUUAGCAGAACUAUUCAGAUUGUCAGUAGUAAAUUUAAAGACAAAUGCCCGUUUUCCUCCAGUCAACAGAGGAUUGAGCAUCA
B10: chr8:17299120:17299221:-|3pUTR|ENSG00000003987|unk|total|mutant (ssRNA)
RNA: GGGAGUUCUACAGUCCGACGAUCUCCUCAUUAUUUAAAAAUGCUAAACCUUGUAUCUCACUUUUUCUCUAACACUGAUUUAACCGCUAACGAGGCCGAAGCAACAUUCAUUCUCCUGGUCUUACAUAUGAAUUUAAGUAUCAGCAACAGAGGAUUGAGCAUCA
B11: chr12:21491601:21491717:-|CDS|ENSG00000004700|unk|FALSE|unique (ssRNA)
RNA: GGGAGUUCUACAGUCCGACGAUCGCUGCCUCCCAUAGCUCUAACUGAGGAACUGGAUUCUAUAACCAGUGAGCUACAUGCAGUAGAAAUUCAAAUUCAAGAACUUACGGAAAGGCAACAAGAGCUUAUUCAGAAAAAAAAAGUCAACAGAGGAUUGAGCAUCA
B12: chr9:130903550:130903651:-|3pUTR|ENSG00000130720|msi1|total|mutant (ssRNA)
RNA: GGGAGUUCUACAGUCCGACGAUCAAAUACCCGGCAUUAUGGGGACAGAGAGCAGGGGGCAGACAGCACCCCUGGAGUCCUCCCCGCAGAUCGUGGGGAACGUCAGGUCUCUCUGAGGUCAGGUCUGAGGCCAGUAUCCUCCAGCAACAGAGGAUUGAGCAUCA
B13: chr1:113590523:113590624:+|CDS|ENSG00000081026|unk|FALSE|unique (ssRNA)
RNA: GGGAGUUCUACAGUCCGACGAUCUCAUCUGACUGGAUGAAGACUGUUCCAAGUUACAACCAAACAAAUAGCUCCAUGGACUUUAGAAAUUAUAUGAUGAGAGAUGAGACUCUGGAACCACUGCCCAAAAACUGGGAAAUGGCCCAACAGAGGAUUGAGCAUCA
B14: chr4:127885990:127886091:+|CDS|ENSG00000142731|msi1|FALSE|unique (ssRNA)
RNA: GGGAGUUCUACAGUCCGACGAUCAUUACUUAUCGGGAGACCACCCUUCGACACUGACACAGUCAAGAACACAUUAAAUAAAGUAGUAUUGGCAGAUUAUGAAAUGCCAUCUUUUUUGUCAAUAGAGGCCAAGGACCUUAUUCACAACAGAGGAUUGAGCAUCA

These binders were tested against T1, UNK ZnF1-6 (called full-length) (assay: nsRBNS (natural sequence RNA bind-n-seq); RBNS binding buffer (assumed for nsRBNS): 25 mM Tris pH 7.5, 150 mM KCl, 3 mM MgCl2, 0.01% Triton X-100, 500 ug/ml BSA, 20 U/ml SUPERase-In, 4 C; UNK is unkempt and MSI1 is Musashi-1; names of the RNAs are library labels; protein concentration not given here; high values mean tight binding).

Binder | binding signal [enrichment R]
B1 | 0.574
B2 | 0.899
B3 | 0.671
B4 | 0.595
B5 | 0.271
B6 | 1.08
B7 | 0.484
B8 | 0.508
B9 | 0.751
B10 | 0.98
B11 | 0.594
B12 | 0.72
B13 | 1.15
B14 | 1.26
